D1 antagonist – antagonists of human D1 dopamine receptor. P21728. HEK293 TREx D1 cells, calcium flux, dopamine EC80; active compounds read low. activity change, negative = inhibition, % at 10 µM. 3.2% of 360,000 active; in the data active means activity change below about -30%; further: on the % scale 0 is the no-effect control and ±100 the full control effect
Target sequence (P21728 whole entry, looked up): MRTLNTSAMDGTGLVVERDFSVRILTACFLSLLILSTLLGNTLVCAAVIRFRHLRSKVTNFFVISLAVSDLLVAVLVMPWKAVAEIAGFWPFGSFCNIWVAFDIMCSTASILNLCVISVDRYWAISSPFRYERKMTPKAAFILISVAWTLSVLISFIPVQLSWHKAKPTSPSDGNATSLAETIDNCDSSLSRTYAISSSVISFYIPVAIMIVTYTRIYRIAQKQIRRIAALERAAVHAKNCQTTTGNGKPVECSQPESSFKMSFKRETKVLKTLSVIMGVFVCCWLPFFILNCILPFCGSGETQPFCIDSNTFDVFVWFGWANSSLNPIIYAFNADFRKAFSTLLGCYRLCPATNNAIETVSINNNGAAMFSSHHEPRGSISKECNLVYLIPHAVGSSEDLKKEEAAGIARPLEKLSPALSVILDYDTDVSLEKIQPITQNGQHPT
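Tetracycline-induced HEK293 T-REx cells with force-coupled D1 receptor were loaded with a no-wash calcium dye. Compound was added after a 10 s baseline and read kinetically for 180 s; EC80 dopamine was then added and calcium flux followed another 180 s.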
DRD3 agonist – agonists of human D3 dopamine receptor; D3R DiscoveRx beta-arrestin cells, luminescence, 90 min; max activation, %; 0.58% of 410,000 active; in the data active means max activation above about 30%; further: 0% is about no effect
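Agonist-mode cell screen: cells plated at 1500/well and incubated overnight at 37 °C, then exposed to library compounds for 90 min at 37 °C. Detection reagent was added for 30–60 min at room temperature, and luminescence was read.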
DRD3 antagonist – D3 dopamine receptor (human) antagonism. AID 652054. D3R cells, DiscoveRx beta-arrestin luminescence, antagonist mode; active compounds read low. P35462. max response, negative = inhibition, %. 2.5% of 360,000 active; in the data active means max response below about -50%; further: on the % scale 0 is the no-effect control and ±100 the full control effect
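Cells expressing the human receptor were seeded at 1500 cells/well, incubated overnight at 37 degrees C in 5% CO2, then exposed to library compounds with dopamine controls for 90 minutes at 37 degrees C before luminescent detection.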
D1 potentiator – potentiators of human D1 dopamine receptor | HEK293 TREx D1 cells, calcium flux, dopamine EC20 potentiation | AID 504651 | 0.036% of 360,000 active | potentiation, % at 10 µM | P21728; in the data active means potentiation above about 30%; further: 0% is about no effect
D1 ag – activates the human D1 dopamine receptor | 1% of 360,000 active | activation, % at 2 µM | P21728 | HEK293 T-REx D1 cells, calcium flux, agonist mode; in the data active means activation above about 30%; further: 0% is about no effect
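Agonism was scored from calcium flux recorded over 180 s (1 read/s) after pintool compound addition, following a 10-cycle baseline. Cells were inducible force-coupled HEK293 TREx D1, plated overnight at 30 C and loaded with no-wash calcium dye.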
Starred values were filed as active, the others as inactive; ? = inconclusive; / = not tested or not shown. Sampled rows, rich in hits. Any-hit rate of the full collection: about 6%.

SMILES | D1 antagonist | DRD3 agonist | DRD3 antagonist | D1 potentiator | D1 ag
Cc1ccc(NC(=O)CSc2nc3c(oc4ccccc43)c(=O)n2Cc2ccco2)cc1 | 8.5 | -12.2 | / | -4.5 | 0.6
Cc1ccc(NC(=O)Cn2c(=O)n(-c3ccccc3)c(=O)c3ccc(C(=O)NCc4ccc5c(c4)OCO5)cc32)cc1 | -1.1 | -21.7 | / | -2.7 | 5.5
CN(CCOCCOc1ccc(F)cc1)Cc1ccccc1 | 28.1 | -20.1 | -89.4* | -0.5 | 5.8
COc1ccc(C(=O)Nc2nc3c(s2)CCc2cc(OC)ccc2-3)cc1 | 30.4 | -20.0 | / | 2.6 | -1.5
Clc1ccc(-c2nnc(-c3ccco3)o2)cc1 | 8.4 | 2.4 | -16.3 | -5.2 | 0.4
CCCCNC(=S)Nc1ccc([N+](=O)[O-])cc1 | -33.0* | -7.4 | -13.2 | -6.2 | 19.4
COc1ccc(C(=O)C2CCCN(Cc3c(F)ccc(F)c3F)C2)c(OC)c1 (configuration not stated) | 14.3 | -18.5 | -21.3 | -8.1 | 0.8
S=c1[nH]nc(-c2n[nH]c3c2CCC3)n1/N=C/C=C/c1ccccc1 | -2.5 | -6.1 | -115.2* | -2.4 | 0.6
NNC(=O)CN1C(c2cccc(Cl)c2)=Nc2ccc(Br)cc2C1c1ccccc1 (configuration not stated) | 6.2 | -10.3 | ? | 0.3 | 1.9
Cc1cc(C)c(C2C(C#N)=C(N)Oc3n[nH]c(C)c32)cc1CN1CCOCC1 (configuration not stated) | -2.6 | -63.6 | -60.5* | 4.7 | 0.6
Cc1ccc([N+](=O)[O-])cc1S(=O)(=O)Nc1cccc(-c2ccc(N3CCOCC3)nn2)c1 | -3.0 | 6.4 | -1.9 | -2.5 | 2.9
O=C(Nc1cccc(F)c1)NC1(C(=O)NCC2CCCO2)CCCCC1 (configuration not stated) | -0.8 | -3.6 | 4.0 | -3.5 | 3.0
CCOC(=O)c1c(/N=C/c2ccc(OC)cc2O)sc2c1CCN(C)C2 | -12.3 | -15.5 | -19.9 | -3.4 | 3.0
CN1CCN(c2oc(-c3ccccc3Cl)nc2S(=O)(=O)c2ccccc2)CC1 | -16.9 | -7.0 | -78.9* | -2.7 | -0.7
COc1ccc(-n2c(O)c(/C=N/NS(=O)(=O)c3ccc(C)cc3)c3ccccc3c2=O)cc1OC | -6.2 | -7.0 | 3.9 | 1.1 | 53.1*
C=CCN1C(=O)c2cccc3c(Br)ccc(c23)C1=O | 11.3 | 3.5 | -7.4 | 0.2 | 1.1
CC1(C)Cc2c(sc(NC(=O)c3ccc(C(=O)c4ccccc4)cc3)c2C#N)C(C)(C)N1 | -2.6 | -18.5 | -57.1* | -2.0 | 14.0
CN(C)CCN(Cc1ccco1)C(=O)c1cc2c(s1)-c1ccccc1OC2 | -70.0* | -22.0 | / | -4.5 | 7.1
CCN(CC)CCOC(=O)c1ccc(NC(=O)/C=C/c2cccs2)cc1 | 2.7 | -12.3 | -101.4* | -4.9 | 6.5
O=C(NC(=S)NCc1ccco1)c1ccccc1 | -31.4* | 8.3 | 2.4 | -4.2 | 2.0
COC(=O)CCC(=O)N1CCC(CCC(=O)NCc2ccc(F)cc2)CC1 | 5.8 | 0.2 | -5.4 | -3.0 | 4.3
CC(OC(=O)C1CCN(c2ccc(C(F)(F)F)cn2)CC1)C(=O)c1ccccc1 (configuration not stated) | -31.9* | 0.7 | -0.4 | -4.6 | 21.5
Cc1ccc(C(=O)NNC(=S)Nc2cccc3ccccc23)s1 | -37.0* | -3.0 | -94.6* | -18.5 | 3.3
O=C(Cc1ccccc1)Nc1sc2c(c1C(=O)Nc1cccc(Cl)c1)CCCC2 | 21.9 | / | / | -3.5 | 6.9
Clc1ccc(C2CC(c3ccccc3)Nc3ncnn32)cc1 (configuration not stated) | 13.1 | -6.8 | -22.2 | -0.8 | 2.2
SMILES | D1 antagonist | DRD3 agonist | DRD3 antagonist | D1 potentiator | D1 ag
CCN(CC)c1ccc(S(=O)(=O)N2CCOCC2)cc1NC(=O)CNCc1cccc(Cl)c1 | / | 1.8 | 6.6 | / | /
O=C(C1COc2ccccc2O1)N1CCN(c2ccc(C(F)(F)F)cn2)CC1 (configuration not stated) | / | 5.3 | -9.0 | / | /
COc1cccc(OCc2ccc(Cl)cc2)c1C#N | -51.1* | -0.1 | 4.2 | -6.0 | 2.2
CCCCNc1nc(-c2ccccc2)nc(-n2ccnc2)n1 | -38.0* | 4.4 | 4.0 | -7.3 | 0.8
N[C@@H](C(=O)N[C@@H]1C(=O)N2C(C(=O)O)=C(Cl)CC[C@H]12)c1ccccc1 | / | 1.5 | / | / | /
Cn1nnc(NC(=O)c2ccco2)n1 | -1.5 | 1.0 | 11.1 | -2.4 | 0.8
CC1(C(=O)NS(=O)(=O)Cc2cccc(Cl)c2)CCN1C(=O)C1CCCCC1 (configuration not stated) | / | -16.2 | -21.4 | / | /
Cc1cc(C)nc(SCCS(=O)(=O)Cc2ccccc2)n1 | 4.8 | 1.1 | 23.5 | -1.9 | 1.9
O=C(c1cc(COc2c(F)cccc2F)on1)N1CCC(c2ccncc2)CC1 | -9.8 | -3.2 | 9.5 | -1.7 | 11.7
Cc1ccccc1CN1C(=O)CN(S(C)(=O)=O)CC1(C)C(=O)NCc1ccccc1 (configuration not stated) | / | -1.5 | -4.3 | / | /
COc1ccc(CN2CCC(Oc3cc(C(=O)NC4CC4)ccc3OC)CC2)c(O)c1 | -76.9* | 4.0 | 5.8 | -15.3 | 3.9
CCN1C(=O)/C(=C/C=C2/CCCN2C)OC1=S | -9.1 | -4.0 | 0.0 | -4.2 | 30.2*
COC(=O)c1cn(NC(=O)/C=C/c2cccc(OC)c2OC)c(=O)c2ccccc12 | 0.8 | / | / | -7.3 | 0.9
CC(=O)Nc1nc(N)n(-c2ccccc2)n1 | 3.0 | -2.7 | 29.8 | -5.3 | 1.2
CC(=O)CCC(=O)N1CCC(n2nccc2NC(=O)c2ccccc2C)CC1 | -14.8 | 0.4 | -22.9 | -5.5 | 4.0
CC(=O)Nc1ccc(NC(=O)C(C)OC(=O)c2ccc3[nH]c(C)c(C)c3c2)cc1 (configuration not stated) | 3.0 | 5.9 | -4.7 | -4.8 | 3.1
CC1(C(=O)Nc2cccc3ccccc23)CCN1C(=O)Cc1ccc(Cl)cc1Cl (configuration not stated) | / | -6.1 | 14.8 | / | /
CCOC(=O)c1oc2ccccc2c1NC(=O)c1ccccc1OC | 58.4 | 50.3* | 39.0 | 13.8 | 3.6
c1ccc(-c2ccccc2OCCN2CCCC2)cc1 | -19.2 | -23.3 | -62.9* | -12.2 | 7.4
Cc1cc(C)c(C#N)c(OCC2CCCO2)n1 (configuration not stated) | / | 2.1 | 2.1 | / | /
COc1ccc(C(=O)Oc2c(CN3CCOCC3)cc(Cl)c3cccnc23)cc1 | 13.0 | -13.7 | -3.7 | 4.5 | 1.8
